Source: PubChem
FGF22 binding – binders of recombinant human FGF22 by thermal shift; Q9HCT0; SYPRO orange fluorescence; percent of sucrose octasulfate shift, DMSO zero; activity (Tm shift, normalised), % at 9.99 µM; 1.5% of 340,000 active;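 active = mean Tm shift, scaled 0 neutral to 100 positive control, at about 1.3% or above, every replicate too, limit read from the data; inconclusive = no clear call, values can overlap the other calls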
SMARCA2 activ – SMARCA2 function activation, primary screen; MG213 cells, MMTV-luciferase reporter, dexamethasone, overnight; activation, % at 9.1 µM; 1% of 370,000 active; AID 652017; in the data active = activation above about 7.8%;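 also: 0% = vehicle wells and 100% = reference activator wells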
MITF act – increases MITF-driven TRPM1 promoter luciferase signal | SK-MEL-5 TRPM1-promoter luciferase, 24 h; % of positive control, neutral wells = 0 | activation, % at 12.5 µM | 0.75% of 300,000 active | AID 588334;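 active = mean activation of at least 80% with every replicate also reaching 80%; inconclusive = mean reaches 80% but some replicate falls short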;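 also: 0% = neutral control wells and 100% = parthenolide positive control wells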
esBAF inh – inhibitors of esBAF chromatin remodeling in mouse ES cells. Bmi1-luciferase knock-in reporter, 24 h; 100% = twice the neutral-well signal. reporter increase, % at 12.5 µM. 2% of 350,000 active. AID 602393; in the data active = activation above about 40%; inconclusive = no clear call, values can overlap the other calls;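 also: 0% = median of the plate's neutral control wells and 100% = double that signal; a rise in the Bmi1 reporter signal indicates esBAF inhibition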
Wnt act – Wnt/beta-catenin pathway activation; Wnt/beta-catenin reporter cell assay, activator, plate reader; activation, % at 9.35 µM; 1.2% of 300,000 active; in the data active = activation above about 30%, passing the limit was not always enough; inconclusive = no clear call, values can overlap the other calls;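 also: 0% = neutral control wells and 100% = positive control wells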
AF4-AF9 inh – MLL-AF4/AF9 protein interaction inhibition. AlphaScreen, biotin-AF4 peptide binding to FLAG-AF9. P42568. inhibition, % at 10 µM. AID 651704. 0.47% of 350,000 active;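 active = every replicate reaching a set inhibition limit, whatever the replicate mean, cut at about 25% in these data; inconclusive = mean inhibition reaches that limit but some replicates miss it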;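 also: 0% = plate neutral control median and 100% = total signal loss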
Target sequence (P42568 whole entry, looked up): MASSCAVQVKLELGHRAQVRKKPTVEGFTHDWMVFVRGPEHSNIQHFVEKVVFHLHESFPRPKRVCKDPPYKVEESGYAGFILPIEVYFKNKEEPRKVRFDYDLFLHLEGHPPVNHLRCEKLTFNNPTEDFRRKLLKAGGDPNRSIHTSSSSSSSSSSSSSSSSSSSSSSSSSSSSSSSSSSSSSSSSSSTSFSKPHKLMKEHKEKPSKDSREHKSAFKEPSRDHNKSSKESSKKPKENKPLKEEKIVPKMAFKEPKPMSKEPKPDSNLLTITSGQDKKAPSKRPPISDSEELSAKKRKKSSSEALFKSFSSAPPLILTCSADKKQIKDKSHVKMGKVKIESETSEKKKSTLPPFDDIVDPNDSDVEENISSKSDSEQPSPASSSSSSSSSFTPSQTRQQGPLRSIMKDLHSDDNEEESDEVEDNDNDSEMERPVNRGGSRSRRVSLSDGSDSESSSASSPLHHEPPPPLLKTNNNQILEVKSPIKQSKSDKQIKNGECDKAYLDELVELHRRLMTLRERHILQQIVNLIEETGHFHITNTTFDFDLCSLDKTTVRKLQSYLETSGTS
* marks the source's active call; other numbers are inactive results; u = inconclusive; x = no result given. Shown are actives, neighbours in structure and some others; about 4.3% of the full set was active somewhere.

SMILES | FGF22 binding | SMARCA2 activ | MITF act | esBAF inh | Wnt act | AF4-AF9 inh
CCCCn1cnc2cc(NCc3ccncc3)ccc21 | x | -2 | -1 | 7 | x | x
Cc1noc(C)c1NC(=O)Nc1ccc2c(c1)C(=O)N([C@@H](C)CO)C[C@H](C)[C@@H](CN(C)CC1CCCCC1)OCCCC[C@H](C)O2 | 0 | x | x | 0 | x | 3
COc1cc(/C=N/NC(=O)c2ccccc2)ccc1O | 42 | 7 | 1 | x | -2 | 0
CC(=O)c1c(C)[nH]c(C(=O)OCc2ccc([N+](=O)[O-])cc2)c1C | 0 | -2 | 26 | 41* | 10 | -1
CNC(=O)CSc1nc(SC)ns1 | 0 | 5 | -9 | x | 10 | -3
Nc1ccc(-c2nc3ncccc3o2)c(O)c1 | 0 | 7 | 95* | 57* | 18 | 4
Oc1cc(Nc2ccncc2)cc2cccnc12 | 0 | -1 | -24 | 20 | 2 | 70*
C/C=C/c1cnc2c(c1)C(=O)N([C@H](C)CO)C[C@H](C)[C@@H](CN(C)C(=O)c1ccc3c(c1)OCO3)O2 | 0 | x | x | -3 | x | -2
COc1cccc(NC(=O)Nc2ccc(C(C)(C)C)cc2)c1 | 1 | 2 | 61 | 57* | 10 | 0
Oc1ccc(Cl)cc1CNc1nccs1 | 0 | 0 | x | -1 | 45* | 10
O=C(NN=Cc1ccccc1O)C1CC1 | 43* | 2 | 3 | 6 | -3 | 2
O=C(C[C@H]1C[C@@H]2c3cc(NC(=O)Nc4ccc(C(F)(F)F)cc4)ccc3O[C@@H]2[C@H](CO)O1)NCc1cc(F)ccc1F | -1 | x | x | -11 | x | -1
CCCSc1nsc(NC(=O)c2cccnc2OCC)n1 | 0 | -2 | -10 | x | -1 | -1
COc1ccc(CNC(=O)c2ccc3ccccc3n2)cc1 | 0 | 4 | x | 82* | 1 | -5
O=C(c1ccccc1)c1cc2ccccc2o1 | x | 4 | 108* | 49* | 11 | x
Cc1ccc(C)c2sc(NC(=O)CN3C(=O)CCC3=O)nc12 | 43* | 1 | -17 | -5 | 10 | 4
O=C(CN(CCc1ccccc1)S(=O)(=O)c1cccs1)N1CCOCC1 | x | -2 | x | x | x | x
O=C(CSc1nnc(-c2ccccc2)o1)Nc1ccccc1F | 0 | 1 | x | -66 | -5 | -2
CCCCc1c(C)nc2ccc(C(=O)OCC)cc2c1Cl | x | -1 | 9 | x | x | x
O=C(C[C@@H]1CC[C@@H]2[C@H](COC[C@H](O)CN2C(=O)Nc2ccc(Cl)cc2)O1)NC1Cc2ccccc2C1 | 0 | x | x | 9 | x | 0
COC(=O)c1cccc(NC(=O)Nc2ccc(Cl)c(Cl)c2)c1 | 0 | -5 | 3 | 71* | -2 | 2
O=C(NCC[C@H]1CC[C@@H](NS(=O)(=O)c2ccc(F)cc2)[C@@H](CO)O1)Nc1ccc(Cl)cc1 | 0 | x | x | 18 | x | 7
C[C@@H]1CN([C@H](C)CO)C(=O)Cc2cc(NC(=O)Cc3ccccc3)ccc2O[C@H]1CN(C)Cc1ccc(C(F)(F)F)cc1 | 0 | x | x | -3 | x | 0
CSCCC(=O)Nc1ccc(C(C)=O)cc1 | 0 | 4 | 39 | 53* | -1 | -1
O=C(Nc1nnc(SCc2ccc(F)cc2)s1)C1=COCCO1 | 0 | 5 | 23 | 48* | -4 | 2
c1ccc(NCCc2ccccn2)cc1 | 0 | -2 | 49 | 46* | 17 | 0
C[C@H]1CN([C@@H](C)CO)S(=O)(=O)c2ccc(C3=CCCC3)cc2O[C@H]1CN(C)C | 0 | x | x | 2 | x | -3
Cc1noc(C)c1NC(=O)N(C)C[C@@H]1Oc2ccc(N(C)C)cc2CC(=O)N([C@H](C)CO)C[C@@H]1C | -1 | x | x | -3 | x | -2
